We go through 18 compounds from PubChem BioAssay (NCATS).

Records with an inconclusive call do not appear. The source made the active and inactive calls. Calls follow the shape of the dose curve; as a rule, active = well fitted activation curve with a large enough effect; inconclusive = small, poorly fitted or top-dose-only effect; inactive = flat fitted curve, though single readings scatter.

The test in a line: Cellular Toxicity (caspase-3) Hek293 (AID 664).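 Also: cells exposed to compound for 16 h at 37 °C before readout.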 The conditions noted are these: HEK293 caspase-3 activation, DMSO = 0%, 100 µM tamoxifen = 100%; series mostly up to 92.2 µM. The source says:
NIH Chemical Genomics Center [NCGC]
NIH Molecular Libraries Screening Centers Network [MLSCN]
National Institutes of Environmental Health Sciences [NIEHS]
National Toxicology Program [NTP]
We have developed a 1536-well cell-based assay for quantitative high throughput screening (qHTS) against a number of cell lines to determine in vitro caspase 3/7 of small molecules. This particular assay uses the Hek 293 cell line which is derived from human embryonic kidney cells.
NCGC Assay Protocol Summary:
The Caspase-Glo 3/7 assay (Promega) is a homogeneous method to measure caspase-3 and caspase-7 activities in cultured cells. The quantitation of caspase 3/7 activity is based on the cleavage of a peptide-aminoluciferin substrate. After caspase cleaves the substrate the free aminoluciferin is liberated and serves as the substrate of luciferase, which generates the light. The luminescent signal is proportional to amount of caspase 3/7 activity present.
Using the Caspase-Glo 3/7 assay, the amount of caspase 3/7 activity was measured in the Hek 293 cell line with complete culture medium following compound treatment for 16 hours. The assay was performed in opaque white 1536-well plates. In the screen, tamoxifen and doxorubicin were used as positive controls. Library compounds were measured for their ability to cause the activation of caspase 3/7 in the cell line, as reflected by an increase in luminescence signal, in a concentration-dependent manner. Data were normalized to the controls for basal activity (DMSO only) and 100% stimulation (100 uM tamoxifen). AC50 values were determined from concentration-response data modeled with the standard Hill equation.
qHTS protocol for caspase 3/7 assay in Hek 293 cells
[Step] [Parameter] [Value] [Description]
2. Time; 5 hr; 37 °C incubation
4. Controls; 23 nL; Tamoxifen 0.23 uM to 100 uM & Doxorubicin 7.0 pM to 100 uM
5. Time; 16 hr; 37 °C incubation
6. Reagent; 5 uL; Caspase-Glo 3/7 reagent
7. Time; 20 min; Room Temperature
8. Detection; Luminescence; Viewlux plate reader
Keywords: caspase 3/7, apoptosis, Hek 293 cell line, luminescence, NTPHTS, NTPHTS_NCGC, NIEHS, EPA, DSSTox, MLSMR, MLSCN, NIH Roadmap, qHTS, NCGC
For `C[C@]12CCC(=O)C=C1CC[C@@H]1[C@@H]2CC[C@@]2(C)[C@H]1CC[C@]2(C)O`, the result was inactive.
Turning to `CN1C[C@H](C(=O)N[C@]2(C)O[C@@]3(O)[C@@H]4CCCN4C(=O)[C@H](Cc4ccccc4)N3C2=O)C=C2c3cccc4[nH]cc(c34)C[C@H]21`, the compound was classed as inactive.
`O=C(O)CCCc1ccc(N(CCCl)CCCl)cc1`: the call was inactive.
`CCC(C)(C)c1ccc(O)cc1`: the outcome was inactive.
Regarding `COP(=S)(OC)Oc1ccc(SC)c(C)c1`, the compound was classed as inactive.
The same measure for `Nc1ccccc1`: “inactive”; for `CCOC(=O)CC(SP(=S)(OC)OC)C(=O)OCC` (stereo not drawn): “inactive”.
On to `Nc1ccccc1C(=O)O`, for which the compound was classed as inactive.
As for `C[C@]12CCC(=O)C=C1CC[C@@H]1[C@@H]2CC[C@]2(C)C(=O)CC[C@@H]12`, the result was inactive.
As to `C[C@]1(O)CC[C@H]2[C@@H]3CCC4=CC(=O)CC[C@]4(C)[C@@]3(F)[C@@H](O)C[C@@]21C`, the result was inactive.
Consider `COc1cc(OC)c(OC)cc1C=O`, for which the result was inactive.
For the compound `CC(C)NC(C)C`, the compound was classed as inactive.
Consider `CC(C)c1cccc(C(C)C)c1O`, for which the result was inactive.
As for `O=P1(N(CCCl)CCCl)NCCCO1` (stereo not drawn), the result was inactive.
As for `CCCC(C)(COC(N)=O)COC(N)=O`, the compound was called inactive.
As for `Oc1ccc(Cl)cc1`, the result was inactive.
For `NCCc1ccc(O)cc1` the value was “inactive”; for `COC(=O)C(c1ccccc1)C1CCCCN1` (stereo not drawn), “inactive”.
